A selection: hits, their analogues and other compounds. The true share with any hit is near 0.5%.
E coli growth-1 = blocks Escherichia coli growth. OD600, 23 h; active compounds read low. OD600 absorbance (no concentration beside the values). AID 1053175. actives 0.21% (n = 330,000);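 active = OD600 absorbance below the run mean of sample wells minus 3.6 SD, in any replicate, cut at about 0.56 in these data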
E coli growth-2 = reduces bacterial viability in AddAB counter-screen; E. coli V3065 growth, OD600 absorbance, 18 h; actives 0.27% (n = 330,000); AID 449728; inhibition, % at 11.9 µM;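 active = inhibition above the campaign's mean inhibition across all tested compounds plus 3 SD, cut at about 9.9% in these data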;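 note: uninfected addAB+ strain grown without phage in ampicillin broth; 0% = DMSO wells and 100% = ciprofloxacin 0.95 µg/ml wells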
phage Ecoli inh = E. coli growth loss with phage present; AID 651602; inhibition, % at 11.9 µM; growth absorbance; actives 0.26% (n = 360,000); in the data active = inhibition above about 11%
AddAB inh = less growth of phage-infected E. coli with AddAB; actives 0.29% (n = 330,000); AID 435030; E. coli expressing H. pylori AddAB, absorbance growth; inhibition, % at 11.9 µM; in the data active = inhibition above about 12%;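 note: 0% = vehicle wells of infected cells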
Tat export inh = inhibitors of E. coli Tat protein transport; E. coli MC4100 TorA-mCherry Tat export, fluorescence; inhibition, % at 10 µM; actives 0.036% (n = 340,000); AID 488895;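 active = mean replicate inhibition at least 50% and at least half of replicates individually reaching 50%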;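 note: exported cargo escapes ClpAP degradation while cytoplasmic cargo is degraded and loses fluorescence; 0% = median of neutral control wells and 100% = median of NaSCN control wells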
AddAB confirm = confirmation screen: growth loss of phage-infected E. coli expressing H. pylori AddAB | shares compounds with AddAB inh | E. coli V3065 expressing H. pylori AddAB, T4 phage, OD; T4 phage with gene 2 nonsense mutations | inhibition, % at 11.9 µM | actives 64% (n = 880) | AID 488942;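 active = mean inhibition above a set limit taken from the earlier primary screen, cut at about 13% in these data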;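 note: higher means less bacterial growth since AddAB block lets phage replicate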
RecBCD counter = reduces growth of phage-infected RecBCD+ E. coli, AddAB inhibitor counter-screen; shares compounds with AddAB inh; E. coli V66 + mutant T4 phage, OD growth; inhibition, % at 11.9 µM; actives 73% (n = 880);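 active = mean inhibition above the mean of solvent-only control wells plus 3 SD, cut at about 4% in these data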;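 note: optical density read after an 18 h incubation at 37 °C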
Bact viability = counter-screen for AddAB inhibitors: inhibitors of bacterial viability. shares compounds with AddAB inh. absorbance (AddAB counterscreen). inhibition, % at 11.9 µM. actives 35% (n = 880); in the data active = inhibition above about 25%
Starred values were filed as active, the others as inactive; · = no result given.

SMILES	E coli growth-1	E coli growth-2	phage Ecoli inh	AddAB inh	Tat export inh	AddAB confirm	RecBCD counter	Bact viability
CCc1ccc(C(C(=O)NCc2ccccc2)N(C(=O)c2csnn2)C2CC2)cc1 (configuration not stated)	0.65	46*	0	99*	-2	-4	0	-2
O=C(C=Cc1ccc2c(c1)OCO2)NC1(C(=O)Nc2ccc3c(c2)OCO3)CCCCC1	0.69	·	·	·	·	·	·	·
C#CCOCCOCCOCCNc1nc(N2CCOCC2)nc(N2CCN(C(=O)C(CO)n3cc(C(N)C(C)C)nn3)CC2)n1 (configuration not stated)	0.72	·	·	·	·	·	·	·
CCCC(=O)NC(c1ccc2c(c1)OCO2)c1cc(Cl)c2cccnc2c1O (configuration not stated)	0.68	24*	·	23*	-5	21*	22*	23
CCc1ccc(NC(=O)NNC(=O)c2cc3ccccc3cc2O)cc1	0.7	7	7	5	-16	·	·	·
CC(=NNC(=O)c1ccc(NS(=O)(=O)c2cccs2)cc1)c1ccccn1	0.67	·	·	·	·	·	·	·
O=c1[nH]c(=S)ccn1C1OC(CO)C(O)C1O (configuration not stated)	0.76	5	5	12*	-4	1	3	1
CC(=O)NC1CCCN(O)C(=O)/C=C(\C)CCOC(=O)C(NC(C)=O)CCCN(O)C(=O)/C=C(\C)CCOC(=O)C(NC(C)=O)CCCN(O)C(=O)/C=C(\C)CCOC1=O (configuration not stated)	·	16*	·	21*	·	14*	15*	6
Cc1ccc(NC(=O)Cn2cnc3ccccc32)cc1C	0.68	14*	7	14*	-14	20*	14*	11
O=C(COC(=O)c1ccccc1NC(=O)c1ccco1)NCC1CCCCC1	0.68	98*	0	97*	-6	-2	2	0
CC(C)(C)c1cc(C=NNC(=O)Cc2nc3ccccc3[nH]2)cc(C(C)(C)C)c1O	0.73	·	·	·	·	·	·	·
O=S1(=O)N=C(N(CCO)N=Cc2ccc(Br)cc2)c2ccccc21	0.71	·	·	·	·	·	·	·
CCOC(=O)c1cn(CC)c2cc(N3CCSCC3)c(F)cc2c1=O	0.46*	83*	7	75*	38	97*	1	11
COc1ccc(C=NNC(=O)c2cc(O)c(O)c(O)c2)cc1COc1ccc(C(=O)OCC(C)C)cc1	0.68	·	·	·	·	·	·	·
OCC1OC(n2cnc3c(Nc4ccccc4)ncnc32)C(O)C1O (configuration not stated)	0.7	·	·	·	·	·	·	·
C#CCOCCOCCOCCNc1nc(N2CCN(C(=O)Cn3cc(CC(C)O)nn3)CC2)nc(N2CCN(C(=O)C(CCCCN)n3cc(CCC(=O)O)nn3)CC2)n1 (configuration not stated)	0.71	·	·	·	·	·	·	·
C=CCOC(=O)C1=CC(c2csc3ccccc23)C(CCCO)C(OCC)O1 (configuration not stated)	0.71	·	·	·	·	·	·	·
O=C(Nc1cccnc1)c1ccco1	0.65	0	0	1	-8	·	·	·
COc1ccc(C(=O)NC(=S)NNC(=O)c2ccccc2C)cc1	0.68	-5	-1	-3	-10	·	·	·
COc1ccc(-c2nc(Cn3c(SCc4cccc(F)c4)nc4ccncc43)c(C)o2)cc1OC	0.72	83*	0	96*	6	-3	-1	-2
Cc1ccc(C=NNC(=O)c2c(C)nc3ccc(Br)cn23)cc1	0.7	·	·	·	·	·	·	·
CCN(CC)CCNC(=O)c1cn(CC)c2cc(N3CCN(C(=O)c4ccco4)CC3)c(F)cc2c1=O	0.074*	65*	8	68*	13	98*	6.6*	89*
CC(=O)c1c(C)n([O-])c2ccc(C)cc2[n+]1=O	0.43*	24*	6	23*	13	68*	8.3*	53*
O=c1cnnc(NN=Cc2c[nH]c3ccccc23)[nH]1	0.71	·	·	·	·	·	·	·
O=C(CSc1nc2ccccc2[nH]1)Nc1ccc2c(c1)CCC2	0.61	7	5	18*	-17	3	5.2*	3
SMILES	E coli growth-1	E coli growth-2	phage Ecoli inh	AddAB inh	Tat export inh	AddAB confirm	RecBCD counter	Bact viability
Cc1cc(C=Nn2cnnc2)c(C)n1-c1ccccc1	0.78	·	·	·	·	·	·	·
COc1cccc(Cn2nnc(C(=O)NCc3ccc(F)cc3)c2N)c1	0.74	9	4	21*	-4	1	0	-4
COC1C=COC2(C)Oc3c(C)c(O)c4c(O)c(c(CN5CCN(C)CC5)c(O)c4c3C2=O)NC(=O)C(C)=CC=CC(C)C(O)C(C)C(O)C(C)C(OC(C)=O)C1C (configuration not stated)	·	·	1	·	8	·	·	·
O=c1oc2ccccc2c(NC(c2ccccc2)c2ccccc2)c1[N+](=O)[O-]	0.7	6	3	39*	-13	101*	5.3*	12
C=CCn1c(Sc2ncc([N+](=O)[O-])s2)n[nH]c1=O	0.45*	3	9	17*	10	99*	12*	21
Cc1nc2sc(C(c3ccco3)N3CCN(C(c4ccccc4)c4ccccc4)CC3)c(O)n2n1 (configuration not stated)	0.81	22*	2	37*	12	5	3	2
Cc1ccc(S(=O)(=O)Nc2ccc(S(=O)(=O)Nc3nccs3)cc2)c([N+](=O)[O-])c1	0.67	9	10	16*	-4	6	4.1*	8
O=C(COc1ccc(-c2ccccc2)cc1)NN=Cc1cc(O)ccc1Br	0.65	·	·	·	·	·	·	·
Cc1ccc(/C=N/NC(=O)C2(C)CC2(Br)Br)cc1 (configuration not stated)	·	3	2	0	3	·	·	·
Cc1c(Cl)cccc1NC(=S)N1CCN(c2ncccn2)CC1	0.69	-3	3	1	-8	·	·	·
Cc1csc(NC(=O)C=Cc2ccc(C)o2)n1	0.67	·	·	·	·	·	·	·
Cc1cc(N/N=C/c2ccc(O)cc2O)nc(-c2ccccc2O)n1	·	4	·	14*	1	17*	7.1*	9
C=CCNC(=S)N1CCN(c2ncc3c(=O)c(C(=O)O)cn(CC)c3n2)CC1	0.46*	11*	3	20*	7	89*	3	26*
CCC(Sc1nc2c(cnn2-c2ccc(Cl)cc2)c(=O)[nH]1)C(=O)OC (configuration not stated)	0.84	43*	2	97*	-12	0	1	0
C=CCC(CC(=O)N(CCO)Cc1ccccc1)C(=O)NC(COC(=O)C(CC=C)Cc1ccc(F)cc1)Cc1c[nH]c2ccccc12 (configuration not stated)	0.63	·	·	·	·	·	·	·
Cn1nc([N+](=O)[O-])c(C(C#N)c2ccccn2)c(Cl)c1=O (configuration not stated)	0.68	9	6	13*	3	41*	6.1*	22
Cc1cc(C)n(CC(=O)NC2C(=O)N3C(C(=O)O)=C(CSc4nnc(C)s4)CSC23)n1 (configuration not stated)	0.19*	1	5	2	22	·	·	·
CC(=O)Nc1cccc(C(=O)/C=C/c2ccc(/C=C/C(=O)c3cccc(NC(C)=O)c3)cc2)c1	·	3	1	3	·	·	·	·

Screens deposited in PubChem BioAssay by several laboratories.
